Results published in PubChem BioAssay (Tox21).
Results filed as inconclusive are left out. Calls of active or inactive are those of the source. Unless noted, calls come from the whole dose curve.

How the values were obtained:
[1] = Nuclear factor erythroid 2-related factor 2/antioxidant responsive element (Nrf2/ARE) small molecule agonists: qHTS cell viability counter screen in human keratinocytes (AID 1919968; active = well fitted curve in the direction sought with a large enough effect in the repeat runs; an effect the other way counts as inactive or inconclusive; note: nearly all actives have a fitted effect of over 55% in size)
Summary of the method: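 In human HaCaT keratinocytes stably expressing an ARE-driven luciferase, compound exposure lasted 23 h at 37 C under 5% CO2. Viable cells are quantified with a protease-based fluorogenic reagent (CellTiter-Fluor) read 1 h after addition.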

[2] = Nuclear factor erythroid 2-related factor 2/antioxidant responsive element (Nrf2/ARE) small molecule agonists: luciferase reporter gene qHTS assay in human keratinocytes (AID 1919969); note: nearly all actives have a fitted effect of over 35% in size
[3] = biological target: Gonadotropin-releasing hormone receptor (Homo sapiens) (UniProt P30968); test: Human gonadotropin-releasing hormone receptor (GnRHR) small molecule agonists, calcium flux assay in GnRHR-HEK293 cells (AID 1920063); note: nearly all actives have a fitted effect of over 35% in size
Summary of the method: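 Intracellular calcium rise is the read-out: engineered human GnRHR HEK293 cells, dye-loaded, are exposed to DMSO-dissolved compounds and fluorescence at Ex/Em 480/540 is tracked for 3 min.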

[4] = biological target: KiSS-1 receptor (Homo sapiens) (UniProt Q969F8); test: Human kisspeptin (KISS1R) small molecule agonists, calcium flux assay in KISS1R-HEK293 cells (AID 1920064; active = well fitted curve in the direction sought with a large enough effect in the repeat runs; an effect the other way counts as inactive or inconclusive)
Summary of the method: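 Concentration-response testing used 15 concentrations in triplicate on human KISS1R-expressing HEK293 cells. Calcium-dependent fluorescence (Ex/Em 480/540) was followed kinetically for 3 min after compound transfer.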

[5] = G protein-coupled receptor (GPCR) small molecule agonists, calcium flux assay: HEK293 wild type cell line counter screen (AID 1920065)
Summary of the method: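 Fluorescence intensity signals activation. After overnight (18 h) culture and a 1 h calcium dye load at 37 C, compounds are added by pin tool and the plate read at 480/540 nm for 3 min in 1 s steps.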

[6] = p53 small molecule agonists, cell-based qHTS assay with human liver microsomes (AID 1963577)
Summary of the method: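 p53RE-bla cells, 4,000/well, compound added after 5 h, with human liver microsomes 0.5 mg/mL and NADPH 0.5 mg/mL final; 16 h at 37 C, then LiveBLAzer 2 h RT, fluorescence.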

[7] = p53 small molecule agonists, cell-based qHTS assay with rat liver microsomes (AID 1963578)
Summary of the method: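 p53RE-bla cells, 4,000/well, pre-incubated 5 h, then given compounds plus rat liver microsomes (0.5 mg/mL final) and NADPH (0.5 mg/mL final). Incubation 16 h at 37 C; beta-lactamase reporter read by LiveBLAzer fluorescence after 2 h at room temperature.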

[8] = p53 small molecule agonists, cell-based qHTS assay with human liver microsomes: qHTS cell viability counter screen (AID 1963579); note: nearly all actives have a fitted effect of over 45% in size
Summary of the method: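 p53RE-bla cells, 4,000/well, dosed 5 hours after plating, with human liver microsomes (0.5 mg/mL final) plus NADPH (0.5 mg/mL final), 16 hours at 37 C. Viability read as CellTiter-Glo luminescence after 30 min at room temperature.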

[9] = p53 small molecule agonists, cell-based qHTS assay with rat liver microsomes: qHTS cell viability counter screen (AID 1963580); note: nearly all actives have a fitted effect of over 45% in size
Summary of the method: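 Rat liver microsome (0.5 mg/mL final) and NADPH (0.5 mg/mL final) co-incubation with compounds for 16 h at 37 C on HCT-116 p53RE-bla cells; cytotoxicity taken from intracellular ATP luminescence.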

[10] = p53 small molecule agonists, cell-based qHTS assay: qHTS cell viability counter screen (AID 1963581); note: nearly all actives have a fitted effect of over 45% in size
Summary of the method: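 Luminescence from CellTiter-Glo, reflecting ATP content, serves as the cytotoxicity measure; it is taken after the 2 h reporter substrate step in HCT-116 p53RE-bla cells dosed for 16 h at 37 C.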

[11] = biological target: 5-hydroxytryptamine receptor 2A (Homo sapiens) (UniProt P28223); test: 5-hydroxytryptamine receptor 2A (HTR2A) small molecule agonists, cell-based qHTS assay (AID 1963587); note: nearly all actives have a fitted effect of over 30% in size
Summary of the method: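 Kinetic calcium-flux fluorescence (2 min, 1 sec intervals) after compound addition in agonist mode. HTR2A-CHO cells were cultured 18 h, then dye-loaded 1 h at 37 C.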

[12] = biological target: Muscarinic acetylcholine receptor M1 (Homo sapiens) (UniProt P11229); test: Cholinergic receptor muscarinic 1 (CHRM1) small molecule agonists, cell-based qHTS assay (AID 1963589); note: nearly all actives have a fitted effect of over 35% in size
Summary of the method: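 Fluorescent calcium dye reports M1 activation in stably transfected CHO cells. Compounds, 15 concentrations, added after 1 h dye loading at 37 C; kinetic reading at 1 sec intervals.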

[13] = cAMP Responsive Elements (CRE) small molecule antagonists, cell-based qHTS assay (AID 1963591; active = well fitted inhibition curve with a large enough effect in the signal ratio in the repeat runs, not every such curve was filed as active; the % refers to the signal ratio)
Summary of the method: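 Stimulation used NKH477 at a final 0.25 uM for 3 h in compound-treated CRE-bla HEK293T cells, seeded 18 h beforehand. Reporter activity was measured with LiveBLAzer B/G FRET substrate after 2 h at room temperature.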

[14] = biological target: Beta-2 adrenergic receptor (Homo sapiens) (UniProt P07550); test: Adrenergic beta2 receptor (ADRB2) small molecule antagonists, cell-based qHTS assay (AID 1963592); note: series mostly up to about 92 µM; nearly all actives have a fitted effect of over 50% in size
Summary of the method: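 Assay format: CHO-ADRB2 cells, 18-20hr seeding at 37C/5% CO2, then compound plus 1nM isoproterenol agonist mix for 0.5hr RT. Homogeneous time-resolved fluorescence cAMP detection after 1hr, expressed as 665/615 nm ratio.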

[15] = biological target: D(2) dopamine receptor (Homo sapiens) (UniProt P14416); test: Dopamine D2 receptor (DRD2) small molecule agonists, cell-based qHTS assay (AID 1963594); note: nearly all actives have a fitted effect of over 35% in size
Summary of the method: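 cAMP accumulation in DRD2-HEK293 cells measured by HTRF after 1 h detection; compounds added 10 min before NKH477 (200nM […]) forskolin-analogue stimulation, 30 min at room temperature, with Ro20-1724 present at 0.1 mM final.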

[16] = p53 small molecule agonists, cell-based qHTS assay (AID 1963582; active = well fitted activation curve with a large enough effect in the signal ratio in the repeat runs, not every such curve was filed as active; the % refers to the signal ratio)
Summary of the method: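 After plating, p53RE-bla cells sat 5 h in the incubator; compounds or DMSO vehicle were pinned in; a 16 h incubation at 37 C followed; FRET substrate was added and, 2 h later at RT, fluorescence was measured.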

[17] = biological target: 5-hydroxytryptamine receptor 2A (Homo sapiens) (UniProt P28223); test: 5-hydroxytryptamine receptor 2A (HTR2A) small molecule antagonists, cell-based qHTS assay (AID 1963586); note: nearly all actives have a fitted effect of over 45% in size
Summary of the method: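 CHO cells stably expressing human HTR2A were plated for 18 h at 37 C, then loaded with calcium dye for 1 h. Compounds were preincubated 5 min at room temperature before DOI (4 nM solution) was added. Kinetic fluorescence was read for 3 min.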

[18] = biological target: Muscarinic acetylcholine receptor M1 (Homo sapiens) (UniProt P11229); test: Cholinergic receptor muscarinic 1 (CHRM1) small molecule antagonists, cell-based qHTS assay (AID 1963588); note: nearly all actives have a fitted effect of over 40% in size
Summary of the method: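 Compounds were tested at 15 concentrations in three independent runs. Dye-loaded CHRM1-CHO cells were exposed 5 min at room temperature before stimulation by acetylcholine added at 50nM. Intracellular calcium was read kinetically on FDSS for 3 min.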

[19] = cAMP Responsive Elements (CRE) small molecule agonists, cell-based qHTS assay (AID 1963590)
Summary of the method: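 Compound exposure lasted 3 h at 37 C/5% CO2 in CRE-bla HEK 293T cells grown in assay medium with 10% dialyzed FBS and 25 mM HEPES. Reporter signal came from LiveBLAzer B/G FRET substrate, 2 h, room temperature.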

[20] = biological target: D(2) dopamine receptor (Homo sapiens) (UniProt P14416); test: Dopamine D2 receptor (DRD2) small molecule antagonists, cell-based qHTS assay (AID 1963595; active = well fitted inhibition curve with a large enough effect in the signal ratio in the repeat runs, with a control signal flat; the % refers to the signal ratio)
Summary of the method: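 Human DRD2 antagonist qHTS measuring cAMP by HTRF. The cells are exposed to compound for 10 min, then to NKH477 (200 nM) and quinpirole (12 nM) for 30 min at RT, with Ro20-1724 (0.1 mM) present throughout.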

Measured: Potency

Sequence of D(2) dopamine receptor (Homo sapiens) (P14416 whole entry, looked up): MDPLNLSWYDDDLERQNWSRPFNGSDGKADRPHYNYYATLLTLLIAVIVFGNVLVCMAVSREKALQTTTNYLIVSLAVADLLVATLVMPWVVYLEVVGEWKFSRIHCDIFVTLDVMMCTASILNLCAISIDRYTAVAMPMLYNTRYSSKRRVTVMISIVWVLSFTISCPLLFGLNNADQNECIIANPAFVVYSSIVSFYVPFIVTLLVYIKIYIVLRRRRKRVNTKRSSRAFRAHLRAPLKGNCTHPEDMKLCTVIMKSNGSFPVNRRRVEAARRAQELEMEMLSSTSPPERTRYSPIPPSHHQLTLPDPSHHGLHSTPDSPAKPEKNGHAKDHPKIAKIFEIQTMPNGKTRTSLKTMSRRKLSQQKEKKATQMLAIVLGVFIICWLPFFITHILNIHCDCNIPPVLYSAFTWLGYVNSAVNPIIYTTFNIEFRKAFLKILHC
Sequence of Muscarinic acetylcholine receptor M1 (Homo sapiens) (P11229 whole entry, looked up): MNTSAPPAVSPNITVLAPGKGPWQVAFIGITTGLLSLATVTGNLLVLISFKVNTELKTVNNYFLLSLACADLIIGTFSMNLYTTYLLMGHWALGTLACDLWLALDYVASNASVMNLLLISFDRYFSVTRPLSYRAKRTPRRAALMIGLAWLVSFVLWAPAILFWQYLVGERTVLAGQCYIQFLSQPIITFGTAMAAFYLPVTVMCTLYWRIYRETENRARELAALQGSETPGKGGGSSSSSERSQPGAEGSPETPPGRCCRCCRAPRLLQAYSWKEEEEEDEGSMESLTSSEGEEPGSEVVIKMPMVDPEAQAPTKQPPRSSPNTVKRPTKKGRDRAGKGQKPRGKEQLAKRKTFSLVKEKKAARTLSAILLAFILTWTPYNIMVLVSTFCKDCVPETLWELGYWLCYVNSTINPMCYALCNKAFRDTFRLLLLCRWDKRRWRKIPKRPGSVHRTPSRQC
Sequence of Beta-2 adrenergic receptor (Homo sapiens) (P07550 whole entry, looked up): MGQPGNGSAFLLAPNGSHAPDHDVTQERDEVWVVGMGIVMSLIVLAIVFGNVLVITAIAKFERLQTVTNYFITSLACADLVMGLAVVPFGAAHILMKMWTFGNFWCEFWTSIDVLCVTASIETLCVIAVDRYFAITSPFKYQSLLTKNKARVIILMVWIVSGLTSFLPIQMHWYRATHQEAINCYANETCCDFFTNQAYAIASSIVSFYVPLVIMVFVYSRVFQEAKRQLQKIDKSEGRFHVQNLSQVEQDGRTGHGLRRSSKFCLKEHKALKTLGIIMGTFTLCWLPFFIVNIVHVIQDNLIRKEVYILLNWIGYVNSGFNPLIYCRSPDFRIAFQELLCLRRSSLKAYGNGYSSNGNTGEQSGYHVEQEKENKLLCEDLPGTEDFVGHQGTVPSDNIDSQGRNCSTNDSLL
Sequence of 5-hydroxytryptamine receptor 2A (Homo sapiens) (P28223 whole entry, looked up): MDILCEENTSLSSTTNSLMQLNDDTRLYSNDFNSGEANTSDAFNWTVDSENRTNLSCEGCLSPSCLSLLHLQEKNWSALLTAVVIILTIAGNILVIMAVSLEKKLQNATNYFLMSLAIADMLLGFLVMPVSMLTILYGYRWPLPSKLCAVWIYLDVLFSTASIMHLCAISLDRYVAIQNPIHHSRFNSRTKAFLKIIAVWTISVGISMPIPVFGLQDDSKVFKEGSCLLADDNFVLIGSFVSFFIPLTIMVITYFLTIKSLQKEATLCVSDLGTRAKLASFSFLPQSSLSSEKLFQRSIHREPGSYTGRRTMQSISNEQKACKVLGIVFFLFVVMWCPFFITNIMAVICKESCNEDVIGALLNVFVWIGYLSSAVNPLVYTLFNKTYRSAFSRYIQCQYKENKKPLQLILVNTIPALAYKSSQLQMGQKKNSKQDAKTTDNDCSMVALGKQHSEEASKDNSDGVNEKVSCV
Sequence of KiSS-1 receptor (Homo sapiens) (Q969F8 whole entry, looked up): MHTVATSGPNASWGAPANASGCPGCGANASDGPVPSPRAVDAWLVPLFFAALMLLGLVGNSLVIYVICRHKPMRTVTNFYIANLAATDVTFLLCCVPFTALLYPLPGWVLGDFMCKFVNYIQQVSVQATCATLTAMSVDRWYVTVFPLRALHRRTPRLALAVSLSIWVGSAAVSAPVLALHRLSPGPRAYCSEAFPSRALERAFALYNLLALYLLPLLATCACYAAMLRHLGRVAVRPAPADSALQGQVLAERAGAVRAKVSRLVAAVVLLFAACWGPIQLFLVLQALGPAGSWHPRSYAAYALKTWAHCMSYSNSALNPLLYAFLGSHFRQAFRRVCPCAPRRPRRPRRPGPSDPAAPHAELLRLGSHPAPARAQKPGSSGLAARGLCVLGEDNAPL
Sequence of Gonadotropin-releasing hormone receptor (Homo sapiens) (P30968 whole entry, looked up): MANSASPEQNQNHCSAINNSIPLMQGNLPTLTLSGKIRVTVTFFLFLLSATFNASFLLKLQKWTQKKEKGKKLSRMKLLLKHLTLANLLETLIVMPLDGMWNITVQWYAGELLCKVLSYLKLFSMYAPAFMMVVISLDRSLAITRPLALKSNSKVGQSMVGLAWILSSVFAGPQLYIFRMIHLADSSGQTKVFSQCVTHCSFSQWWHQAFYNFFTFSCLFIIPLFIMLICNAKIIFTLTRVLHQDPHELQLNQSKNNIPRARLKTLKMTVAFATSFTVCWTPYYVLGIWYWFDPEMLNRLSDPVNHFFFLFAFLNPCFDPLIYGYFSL

C#CCN[C@@H]1CCc2ccccc21
not listed: [16] | [17] | [18] | [19] | [20]
inactive: all other assays above

CCCCCCCCN1CCCC1=O
not listed: [10]
inactive: all other assays above

O=C(O)CCC(=O)C(=O)O
not listed: [10]
inactive: all other assays above

C=CCSSCCC
not listed: [10]
inactive: all other assays above

BrC(Br)C(Br)Br
not listed: [10]
inactive: all other assays above

N[C@H]1CN(c2c(F)cc3c(=O)c(C(=O)O)cn(C4C[C@H]4F)c3c2Cl)CC12CC2 (stereo partly specified)
not listed: [10] | [13] | [14] | [19]
inactive: all other assays above

CCOC(=O)C(C)(C)C
not listed: [10]
inactive: all other assays above
